Drawing on PubChem BioAssay (EPA / NIEHS), this text covers outcome and AC50 for 35 molecules.

Results filed as inconclusive are left out. A structure can be active in one record and inactive in another. Activity calls are given as the source filed them. Rule for the calls: active = hit-call score of the fitted dose curve at least 0.9, where 1 is the maximum; inconclusive = response in the unintended direction; inactive = score below 0.9.

Assay [1] can be described thus: TOX21_p53_BLA_p2_viability: Viability Assessment in the Tox21 HCT-116 p53 Agonism Beta-lactamase Assay, Phase 2 (AID 2283591).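 Note: compound exposure lasted 16 h at 37 °C; actives lower the ATP signal meaning cytotoxicity.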 The procedure, abridged: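 HCT-116 p53-bla cells (4000/well) rested 5 h at 37C, then received compounds in DMSO (217-fold dilution) for 16 h at 37C, 5% CO2. After the CCF4 read, CellTiter-Glo was added; ATP luminescence was read after 30 min at room temperature.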

For assay [2], the target named is Cellular tumor antigen p53 (Homo sapiens) (UniProt P04637). The assay can be described thus: TOX21_p53_BLA_p2_ratio: Tox21 HCT-116 p53 Agonism Beta-lactamase Assay, Ratio, Phase 2 (AID 2283592). Summed up: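 HCT116 p53-bla; 4000 cells/well; 5 h pre-incubation; cpd in DMSO, 217-fold dilution; 16 h 37C/5% CO2; CCF4-AM 2 h RT; Ex 405, Em 460/530 ratio; DMSO = baseline; positive fitting direction.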

A short description of assay [3]: TOX21_p53_BLA_p5_viability: Viability Assessment in the Tox21 HCT-116 p53 Agonism Beta-lactamase Assay, Phase 5 (AID 2283600). Summed up:
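4000 cells/well; 5 h pre-incubation; DMSO compounds pin-transferred, 217-fold dilution; 16 h, 37C/5% CO2; CCF4-AM 2 h RT; CellTiter-Glo 30 min RT; luminescence.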

Assay [4] deals with Cellular tumor antigen p53 (Homo sapiens) (UniProt P04637). The assay can be described thus: TOX21_p53_BLA_p4_ratio: Tox21 HCT-116 p53 Agonism Beta-lactamase Assay, Ratio, Phase 4 (AID 2283601). Summed up:
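HCT116 cells carrying an inducible beta-lactamase reporter were plated at 4000 cells/well, rested 5 h, then exposed to compounds in DMSO (217-fold dilution) for 16 h at 37C. CCF4-AM substrate was loaded 2 h at room temperature; 460/530 nm emission ratio scored gain-of-signal versus DMSO.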

Assay [5] in a line: TOX21_p53_BLA_p3_viability: Viability Assessment in the Tox21 HCT-116 p53 Agonism Beta-lactamase Assay, Phase 3 (AID 2283593).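 Note: cells exposed to compound for 16 h before reading.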 The procedure, abridged: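 HCT-116 cells (4000/well) rested 5 h at 37C, then got DMSO compounds by pin tool (217-fold dilution) for 16 h at 37C, 5% CO2. After the bla read, CellTiter-Glo was added and luminescence read at 30 min, room temperature.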
For assay [6], the target named is Cellular tumor antigen p53 (Homo sapiens) (UniProt P04637). The assay can be described thus: TOX21_p53_BLA_p3_ratio: Tox21 HCT-116 p53 Agonism Beta-lactamase Assay, Ratio, Phase 3 (AID 2283596). The procedure, abridged:
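HCT116 p53-bla cells (4000/well) given compound in DMSO (217-fold dilution) after 5 h, incubated 16 h at 37C. CCF4-AM substrate 2 h at room temperature; 460/530 nm emission ratio, gain fitted against DMSO.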

A short description of assay [7]: TOX21_p53_BLA_p4_viability: Viability Assessment in the Tox21 HCT-116 p53 Agonism Beta-lactamase Assay, Phase 4 (AID 2283597).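 Note: hits lower the luminescence signal meaning cytotoxicity.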 Summed up:
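Cells plated, 5 h pre-incubation; DMSO compounds pinned (217-fold dilution); 16 h, 37C/5% CO2; CCF4-AM 2 h RT; CellTiter-Glo 30 min RT; luminescence read.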

In assay [8] the target is Cellular tumor antigen p53 (Homo sapiens) (UniProt P04637). Nature of the assay: TOX21_p53_BLA_p5_ratio: Tox21 HCT-116 p53 Agonism Beta-lactamase Assay, Ratio, Phase 5 (AID 2283599). The procedure, abridged:
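HCT-116 cells carrying a p53-inducible beta-lactamase reporter were seeded at 4000 cells/well and dosed after 5 h with compound in DMSO (217-fold dilution). After 16 h at 37C, CCF4-AM substrate was added for 2 h, and the 460/530 nm emission ratio was scored as gain-of-signal versus DMSO.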

Sequence of Cellular tumor antigen p53 (Homo sapiens) (P04637 whole entry, looked up): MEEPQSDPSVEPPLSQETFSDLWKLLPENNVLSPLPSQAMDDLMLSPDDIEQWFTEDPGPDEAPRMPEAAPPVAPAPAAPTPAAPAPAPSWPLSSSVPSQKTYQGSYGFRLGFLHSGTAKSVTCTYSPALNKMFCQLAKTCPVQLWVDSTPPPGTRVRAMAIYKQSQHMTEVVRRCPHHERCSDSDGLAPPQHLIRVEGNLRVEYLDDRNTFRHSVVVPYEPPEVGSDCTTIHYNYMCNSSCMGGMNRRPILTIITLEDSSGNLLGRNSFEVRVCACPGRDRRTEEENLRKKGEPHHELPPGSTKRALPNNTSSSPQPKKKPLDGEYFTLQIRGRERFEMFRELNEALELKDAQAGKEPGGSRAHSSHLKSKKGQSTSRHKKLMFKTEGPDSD

In the case of `CCC(C)(C)OC(=O)N[C@@H](Cc1c[nH]c2ccccc12)C(=O)N[C@@H](CCSC)C(=O)N[C@@H](CC(=O)O)C(=O)N[C@@H](Cc1ccccc1)C(N)=O`, the outcome in assay [1], in assay [2], in assay [3] and in assay [4] was inactive.
As to `ClC(Cl)(Br)Br`, the molecule was classed as inactive in assay [1], in assay [2] and in assay [3].
As to `OCCN1C[C@H](O)[C@@H](O)[C@H](O)[C@H]1CO`, the result in assay [1], in assay [5], in assay [6], in assay [7], in assay [8] and in assay [3] was inactive.
As to `NS(=O)(=O)c1ccccc1OC(F)(F)F`, the result in assay [1], in assay [2], in assay [3] and in assay [4] was inactive.
`CC(C)C(=O)OC(=O)C(C)C`: the molecule was classed as inactive in assay [1], in assay [5], in assay [6], in assay [7] and in assay [8].
For `N#CCc1ccccc1[N+](=O)[O-]`, the call in assay [1], in assay [2], in assay [3] and in assay [4] was inactive.
For `CN1CCN(CC(=O)N2c3ccccc3C(=O)Nc3cccnc32)CC1`, the molecule was called inactive in assay [1], in assay [5], in assay [6] and in assay [7].
Regarding `Cn1cc(S(C)=O)c(=O)c2ccc(F)cc21` (configuration not stated), the molecule was called inactive in assay [1], in assay [2] and in assay [4].
For the molecule `NC(CS)C(=O)O` (configuration not stated), the molecule was called inactive in assay [1], in assay [2] and in assay [4].
For `CC1COc2ccccc2N1` (configuration not stated), the molecule was classed as inactive in assay [1], in assay [5], in assay [6] and in assay [7].
As to `N=C(N)N`, the molecule was classed as inactive in assay [1], in assay [2], in assay [3] and in assay [4].
As usually defined, the AC50 is the midpoint of the concentration-response curve, whichever way the signal moves. Consider `CC(C)(C)CC(C)(C)c1ccc(OCCO)cc1`, for which the result in assay [1], in assay [5], in assay [6], in assay [7], in assay [8] and in assay [3] was inactive. In assay [4], the result was inactive. In addition, the AC50 in assay [7] is 35.6 µM (active).
As to `NO`, the outcome in assay [1], in assay [2] and in assay [4] was inactive.
Consider `O=C(O)c1cc(=O)c2ccccc2o1`, for which the result in assay [1], in assay [2], in assay [3] and in assay [4] was inactive.
As for `CCNC(=O)/C=C/c1cccc(Br)c1`, the molecule was classed as inactive in assay [1], in assay [5], in assay [6], in assay [7], in assay [8] and in assay [3].
`CC(C)C(=O)OCC(=O)[C@@]12O[C@H](C3CCCCC3)O[C@@H]1C[C@H]1[C@@H]3CCC4=CC(=O)C=C[C@]4(C)[C@H]3[C@@H](O)C[C@@]12C`: the molecule was classed as inactive in assay [1], in assay [5], in assay [6], in assay [7], in assay [8] and in assay [3].
Take `NC/C=C/C(=O)O`: the outcome in assay [1], in assay [2], in assay [3] and in assay [4] was inactive.
`CCCCCCCN(CC)CCCC(O)c1ccc(NS(C)(=O)=O)cc1` (configuration not stated): the outcome in assay [1], in assay [5], in assay [6] and in assay [7] was inactive.
Consider `O=C(OC(=O)c1ccccc1)c1ccccc1`, for which the result in assay [1], in assay [2], in assay [3] and in assay [4] was inactive.
With `Cc1cccc(C)c1NC(=O)c1cc(S(N)(=O)=O)c(Cl)cc1O`, the molecule was classed as inactive in assay [1] and in assay [5].
With `CC(=O)OCC(=O)[C@@]12OC3(CCCC3)O[C@@H]1C[C@H]1[C@@H]3CCC4=CC(=O)C=C[C@]4(C)[C@@]3(F)[C@@H](O)C[C@@]12C`, the molecule was classed as inactive in assay [1], in assay [2] and in assay [4].
Take `COc1cc2nc(N3CCN(C(=O)C4COc5ccccc5O4)CC3)nc(N)c2cc1OC` (configuration not stated): the outcome in assay [1], in assay [5], in assay [6] and in assay [7] was inactive.
For `CC(C)(C)NC[C@H](O)COc1cccc2c1CCCC2=O`, the result in assay [1], in assay [5], in assay [6], in assay [7], in assay [8] and in assay [3] was inactive.
Regarding `CCN(CC)CCNC(=O)c1cc(Br)c(N)cc1OC`, the molecule was classed as inactive in assay [1], in assay [2], in assay [3] and in assay [4].
`CCC(C)C(C(=O)OCC[N+](C)(CC)CC)c1ccccc1` (configuration not stated): the call in assay [1], in assay [5], in assay [6] and in assay [7] was inactive.
As for `OCCN1CCN(CCCN2c3ccccc3C=Cc3ccccc32)CC1`, the call in assay [1], in assay [5], in assay [6], in assay [7], in assay [8] and in assay [3] was inactive. Also, in assay [4], the result was inactive. Also, the AC50 in assay [7] was 28.1 µM (active).
On to `O=C(O)c1ccc(NC2OC[C@@H](O)[C@H](O)[C@H]2O)cc1` (some centres not stated), for which the call in assay [1], in assay [2] and in assay [4] was inactive.
For the molecule `CCCCOC(=O)CO`, the call in assay [1], in assay [2], in assay [3] and in assay [4] was inactive.
Regarding `CC(=O)Nc1ccc(C(=O)O)cc1`, the molecule was called inactive in assay [1], in assay [2], in assay [3] and in assay [4].
`CC(C)N=c1cc2n(-c3ccc(Cl)cc3)c3ccccc3nc-2cc1Nc1ccc(Cl)cc1`: the outcome in assay [1], in assay [5], in assay [6], in assay [7], in assay [8] and in assay [3] was inactive.
With `CC(C)(C)NCC(O)COc1ccc(NC(=O)NC2CCCCC2)cc1` (configuration not stated), the call in assay [1], in assay [5], in assay [6], in assay [7] and in assay [3] was inactive.
On to `CC1(C)S[C@@H]2[C@H](N3C(=O)C(c4ccccc4)NC3(C)C)C(=O)N2[C@H]1C(=O)O` (some centres not stated), for which the call in assay [1], in assay [5], in assay [6], in assay [7] and in assay [3] was inactive.
In the case of `CC(=O)c1ccc2c(c1)N(CCCN1CCN(CCO)CC1)c1ccccc1S2`, the call in assay [1], in assay [5], in assay [6] and in assay [3] was inactive. Besides, the AC50 in assay [7] is 31.6 µM (active).
Turning to `O=C(O)CCCC/C=C(\c1ccccc1)c1cccnc1`, the call in assay [1], in assay [5], in assay [6], in assay [7], in assay [8] and in assay [4] was inactive.
`O=C(CO)[C@@H](O)[C@H](O)[C@H](O)CO`: the molecule was classed as inactive in assay [1], in assay [5], in assay [6], in assay [7] and in assay [4].
